Consider 13 compounds from PubChem BioAssay.

Results filed as inconclusive are left out. Active and inactive are the calls of the source. Unless noted, the limit is not given here; nearly all actives have AC50 up to about 26 µM.

What is called AC50 is the concentration at which the activity in the assay is half-maximal. As usually defined, the inhibition is the relative decrease from the control value, in per cent. In general, viability refers to a per cent measure of how many cells are alive, often set against a control.

Test [1] is described as follows: growth inhibition of DIPG glioma cells, dose response, cell-based, SU-DIPG-XIII, MIPE5.0, CellTiter-Glo, qHTS (AID 1347064; cut-off not given, nearly all actives have AC50 up to about 23 µM;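 as to AC50: cells exposed to compound for 48 hours before the viability read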). The settings on record: SU-DIPG-XIII viability, CellTiter-Glo ATP luminescence.
The nature of test [2]: SU-DIPG-XXV glioma cell viability, MIPE5.0 library, qHTS (AID 1347068; cut-off not given, nearly all actives have IC50 up to about 30 µM). On the technique in general: In qHTS, concentration-response curves come from the screen itself.
The nature of test [3]: LFS_MB_P medulloblastoma growth inhibition, cell-based, chromothripsis tumors, cisplatin or BGB combos (AID 1671449; in the data active = inhibition above about 80%;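 also: cells exposed for 96 hours; 0% = vehicle DMSO and 100% = killing by high DMSO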). Conditions: LFS_MB_P medulloblastoma cells.
A short description of test [4]: HDN33 neuroblastoma growth inhibition, cell-based, chromothripsis tumors, cisplatin or BGB combos (AID 1671450; in the data active = inhibition above about 80%;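 also: cells exposed to compound for four days; 0% = vehicle DMSO and 100% = cell killing by high DMSO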). Conditions: HDN33 neuroblastoma cells, stronger effect = higher value.
A short description of test [5]: ICB984 medulloblastoma cell growth inhibition, synergistic combos for chromothripsis tumors, cisplatin or BGB combos (AID 1671451; call rule not given here;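 also: cells exposed for 96 hours before readout; 0% = vehicle DMSO and 100% = killing by high DMSO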). The settings on record: ICB984 medulloblastoma cells, drug combinations, stronger effect = higher value.
The nature of test [6]: LFS_MB_1R medulloblastoma cell growth inhibition, synergistic combos for chromothripsis tumors, cisplatin or BGB combos (AID 1671452; in the data active = inhibition above about 80%;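 also: cells exposed for 96 hours before readout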). Conditions: LFS_MB_1R medulloblastoma cells, stronger effect = higher value.
The nature of test [7]: HTB85 osteosarcoma cell growth inhibition, synergistic combos for chromothripsis tumors, BGB or cisplatin IC20 combos (AID 1671453; in the data active = inhibition above about 80%;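 also: cells exposed for 96 hours before readout; 0% = vehicle DMSO and 100% = high DMSO killing control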). The settings on record: HTB85 osteosarcoma cells, drug combinations, stronger effect = higher value.
A short description of test [8]: CRL2098 osteosarcoma cell growth inhibition, synergistic combos for chromothripsis tumors, BGB or cisplatin IC20 combos (AID 1671454; in the data active = inhibition above about 80%;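 also: cells exposed for 96 h before readout; 0% = vehicle DMSO and 100% = killing by high DMSO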). Conditions: CRL2098 osteosarcoma cells, drug combinations, stronger effect = higher value.
Test [9] can be described thus: HD-MB03 medulloblastoma cell growth inhibition, synergistic combos for chromothripsis tumors, BGB or cisplatin IC20 combos (AID 1671455; in the data active = inhibition above about 83%;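 also: 0% = vehicle DMSO and 100% = high DMSO as cytotoxic control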). Conditions: HD-MB03 medulloblastoma cells, stronger effect = higher value.
Test [10] in a line: UWB1.289 ovarian carcinoma cell growth inhibition, synergistic combos for chromothripsis tumors, BGB or cisplatin combos (AID 1671456; in the data active = inhibition above about 80%;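 also: cells exposed to compound for four days; 0% = vehicle DMSO and 100% = killing by high DMSO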). The settings on record: UWB1.289 ovarian carcinoma cells, stronger effect = higher value.
Test [11] is described as follows: LFS_MB_2R medulloblastoma cell growth inhibition, synergistic combos for chromothripsis tumors, cisplatin combos (AID 1671457; in the data active = inhibition above about 80%;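 also: cells exposed to compound for four days before readout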). The settings on record: LFS_MB_2R medulloblastoma cells, stronger effect = higher value.
Test [12] in a line: MDA-MB-436 breast carcinoma cell growth inhibition, synergistic combos for chromothripsis tumors, BGB or cisplatin combos (AID 1671458; call rule not given here;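 also: cells exposed for 96 hours; 0% = vehicle DMSO and 100% = killing by high DMSO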). The settings on record: MDA-MB-436 breast carcinoma growth inhibition, drug combinations, stronger effect = higher value.
Test [13] can be described thus: UWB1.289_BRCA1 ovarian cancer growth, cell-based, BGB or cisplatin combinations (AID 1671459; in the data active = inhibition above about 80%). Conditions: UWB1.289 BRCA1 ovarian carcinoma, drug combinations, stronger effect = higher value.
Test [14] in a line: human astrocyte viability loss, single and combined drugs, cytotoxicity control for chromothriptic childhood tumor combination screen, cell-based, BGB or cisplatin IC20 combos (AID 1671460; in the data active = inhibition above about 80%;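 also: cells exposed to compounds for 96 hours before viability readout; 0% = vehicle and 100% = killing control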). Conditions: Human astrocytes, drug combinations, stronger effect = higher value.
A short description of test [15]: growth inhibition of BT084 medulloblastoma cells, cell-based, ICGC_MB145, cisplatin and BGB IC40 combos (AID 1671461; in the data active = inhibition above about 80%;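 also: cells exposed to drugs for 96 hours; 0% = vehicle DMSO and 100% = high DMSO full killing control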). Conditions: drug combinations, stronger effect = higher value.
Test [16] can be described thus: growth inhibition of RCMB18 medulloblastoma cells, cell-based, cisplatin and BGB IC40 combos (AID 1671462; in the data active = inhibition above about 80%;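 also: cells exposed to compound for four days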). The settings on record: stronger effect = higher value.
The nature of test [17]: growth inhibition of CRL1545 osteosarcoma cells, cell-based, cisplatin and BGB IC20 combos (AID 1671464; in the data active = inhibition above about 80%;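 also: cells exposed to compound for 96 hours before readout; 0% = vehicle DMSO and 100% = high DMSO killing control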). Conditions: stronger effect = higher value.
Test [18] is described as follows: JHH-DIPG-1 glioma cell viability, MIPE5.0 library, CellTiter-Glo luminescence, qHTS (AID 1347067).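 Also: cells exposed to compound for 48 hours before readout.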 The settings on record: JHH-DIPG-1 glioma viability, CellTiter-Glo ATP luminescence. A general note: ATP-based viability assays read luminescence as a measure of living cells.
A short description of test [19]: viability loss in pontine glioma line – cell-based, SU-DIPG-XXV, MIPE5.0, CellTiter-Glo, qHTS, dose response (AID 1347065).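 Also: cells exposed to compound for 48 hours before ATP readout.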 The settings on record: CellTiter-Glo ATP luminescence.
Test [20] in a line: SU-DIPG-VI glioma cell viability, MIPE4.0 library, CellTiter-Glo luminescence, qHTS (AID 1347066; cut-off not given, nearly all actives have AC50 up to about 30 µM;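 also: cells exposed to compound for 48 hours before readout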). The settings on record: CellTiter-Glo ATP luminescence.
Test [21] can be described thus: liver-stage malaria parasite growth inhibition, primary screen, cell-based, HepG2, luciferase luminescence, HepG2 viability (AID 624349; in the data active = parasite load remaining mostly below about 12%, no sharp cut-off; inactive = mostly above about 10%;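 also: 100% = mean of DMSO negative control wells on the same plate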). Conditions: P. berghei liver stage in HepG2, luciferase luminescence, concentration not given here; parasite load remaining: stronger effect = lower value; viability: measured here: HepG2 viability without parasites.
Where [22] appears, read: measured here: combination with BGB IC40, at 0.05 µM.
Where [23] appears, read: measured here: with BGB IC20 combination, at 0.5 µM.
Where [24] appears, read: measured here: with cisplatin IC20 combination, at 0.5 µM.
The mark [25] stands for this setting: measured here: combination with cisplatin, at 0.5 µM.
Setting [26] is: measured here: combination with cisplatin, at 5 µM.

On to `O=c1[nH]c([C@@H]2CCCN2)nc2c1oc1ccc(Cl)cc12`, for which, in [1], the AC50 was 20.9 µM (active). In test [2], the compound was classed as inactive. In addition, the inhibition was -0.05% (inactive) in test [3] (at 0.5 µM, stronger effect = higher value); -31.4% in [3] (measured here: combination with BGB IC20, at 0.005 µM); 94.4% in test [3] (measured here: combination with BGB IC40, at 0.005 µM); -14% in test [3] (setting [22]); 64.5% in test [3] (measured here: combination with cisplatin, at 0.5 µM, stronger effect = higher value); -16.4% in [3] (measured here: combination with cisplatin, at 5 µM, stronger effect = higher value). The inhibition in test [4] (BGB combo, at 5 µM) was 1.11%; in test [4] (at 0.5 µM), -21.3% (inactive); in [4] (cisplatin combo, at 5 µM), -6.62%; in test [4] (setting [23]), -15.4%; in test [4] (setting [24]), -18.8%; in test [4] (single agent, at 5 µM), 3.38%. Besides, the inhibition is -39.5% in test [5] (BGB IC20 combo, at 0.005 µM); -26.9% in test [5] (BGB IC40 combo, at 0.005 µM); -16.5% in test [5] (BGB IC40 combo, at 0.05 µM); -16.4% (inactive) in [5] (at 0.5 µM); -22.5% in test [5] (cisplatin combo, at 0.05 µM); -15.6% in test [5] (cisplatin combo, at 0.5 µM). Besides, the inhibition in test [5] (cisplatin combo, at 5 µM) is 4.34%; in test [5] (measured here: 5 uM single agent, at 5 µM), -19.5%; in test [6] (at 0.5 µM), -31% (inactive); in [6] (setting [22]) it was -29.1%; in test [6] (setting [25]) it was -68.3%; in [6] (setting [26]), -10.2%. The inhibition was -12.9% (inactive) in test [7] (at 0.5 µM); -9.31% in test [7] (measured here: with BGB IC20, at 0.5 µM); -19.7% in test [7] (measured here: with BGB IC20, at 5 µM); -5.61% in test [7] (measured here: with cisplatin IC20, at 0.5 µM); -2.34% in [7] (measured here: with cisplatin IC20, at 5 µM); -2.45% in test [7] (single agent, at 5 µM). The inhibition in [8] (at 0.5 µM) is -86.2% (inactive); in test [8] (measured here: combination with BGB at IC20, at 0.5 µM) it was -77.4%; in test [8] (measured here: combination with cisplatin at IC20, at 0.5 µM), -117%; in test [9] (at 0.5 µM) it was -12.2% (inactive); in test [9] (measured here: combo with BGB at IC20, at 0.5 µM), -2.56%; in test [9] (measured here: combo with cisplatin at IC20, at 0.5 µM), -27.5%. For the same compound, the inhibition in test [10] (at 0.5 µM) is -17.8% (inactive); in [10] (measured here: inhibition with BGB combination, at 0.05 µM) it was -12.3%; in test [10] (measured here: inhibition with cisplatin combination, at 0.05 µM), -25.4%; in [11] (at 0.5 µM) it was -16% (inactive); in [11] (setting [25]), -22.2%; in test [11] (setting [26]) it was -24.3%. The inhibition in test [12] (at 0.5 µM) was -35% (inactive); in test [12] (measured here: BGB combination, at 0.5 µM) it was -39.6%; in test [12] (measured here: BGB combination, at 5 µM) it was -62.1%; in test [12] (measured here: cisplatin combination, at 0.5 µM), -52.2%; in test [12] (measured here: cisplatin combination, at 5 µM) it was -71.9%; in [13] (BGB combination, concentration series, at 5 µM) it was -4.02%. For the same compound, the inhibition in test [13] (at 0.5 µM) is -15.4% (inactive); in [13] (cisplatin combination, concentration series, at 5 µM), -5.14%; in test [14] (at 0.5 µM), 1.64% (inactive); in [14] (measured here: combo with BGB IC20, at 0.5 µM) it was 11.1%; in [14] (measured here: combo with cisplatin IC20, at 0.5 µM), -0.305%; in test [15] (at 0.5 µM), 18.2% (inactive). Further, the inhibition in [15] (cisplatin combination, at 0.5 µM) is 0.765%; in [15] (cisplatin combination, at 5 µM), -129%; in test [15] (measured here: BGB IC40 combination 0.05 uM, at 0.05 µM), -10.1%; in [15] (single agent, at 5 µM), 7.55%; in [16] (at 0.5 µM), -15.8% (inactive); in test [16] (cisplatin combo, at 5 µM), -8.27%. Further, the inhibition in test [16] (measured here: BGB IC40 combination, at 0.05 µM) was 3.23%; in test [16] (setting [25]), -15.3%; in test [16] (single agent, at 5 µM), -12.8%; in [17] (at 0.5 µM), -44.6% (inactive); in test [17] (setting [23]), -65.7%; in test [17] (setting [24]), -36.2%. The inhibition was -56% in test [17] (single agent, at 0.05 µM) and -51.5% in test [17] (single agent, at 5 µM).

For the compound `FC(F)(F)c1ccc(CNc2ccc(Cc3c[nH]c4ncc(Cl)cc34)cn2)cn1`, the outcome in test [1], in test [18] and in [2] was inactive.

As to `CNc1nc(Nc2cnn([C@H]3CCN(C4COC4)C[C@@H]3F)c2Cl)ncc1C(F)(F)F`, the AC50 in test [19] was 20.9 µM (active).

With `Cc1nn(C)c2c1C(c1ccc(C(F)(F)F)cc1)C(C#N)=C(N)O2` (stereo not drawn), the compound was called inactive in [1] and in test [2].

For the compound `Cc1ccc(Nc2nnc(Cc3ccncc3)c3ccccc23)cc1Br`, the AC50 was 14.8 µM (active) in test [19] and 18.6 µM (active) in test [18].

In the case of `CN1CCC(COc2cnc(-c3cccc(Cn4nc(-c5cccc(C#N)c5)ccc4=O)c3)nc2)CC1`, the AC50 in [19] was 26.3 µM (active); in [18], 29.5 µM (active). In [20], the result was inactive.

Turning to `Cc1nnn(C)c1-c1cnc2c3ccc(C(C)(C)O)cc3n([C@H](c3ccccc3)C3CCOCC3)c2c1`, the AC50 in [19] is 0.372 µM (active); in [18] it was 8.33 µM (active).

For `O=C(NCCCNc1nc(Nc2cccc(CN3CCOCC3)c2)ncc1C1CC1)C1CCC1`, the AC50 in test [19] was 7.42 µM (active).

As to `COc1ccc2nc3n[nH]c(C)c3c(NCCOCCO)c2c1`, the parasite load remaining in [21] is 46.1% (inactive). In test [21], this compound displayed a viability of 90.1%. The call in test [1] and in test [18] was inactive.

For the compound `Nc1ncnc2c1c(COc1cccc(Cl)c1)nn2C1CCOCC1`, the result in test [1] and in test [2] was inactive.

`NC(=O)c1cnc2[nH]ccc2c1NC1C2CC3C[C@H]1CC(O)(C3)C2` (stereo partly drawn): in test [19], the AC50 is 9.34 µM (active).

With `Nc1nc(OC(c2ccc(-c3cccc(F)c3)cc2)C(F)(F)F)cc(-c2ccc(C[C@@H](N)C(=O)O)cc2)n1` (stereo partly drawn), the AC50 in [19] was 23.5 µM (active).

In the case of `NCCCC[C@H](NC(=O)[C@@H](NC(=O)[C@H](Cc1c[nH]c2ccccc12)NC(=O)[C@H](CCCCN)NC(=O)[C@H](CCCCN)NC(=O)[C@H](Cc1c[nH]c2ccccc12)NC(=O)[C@H](Cc1c[nH]c2ccccc12)NC(=O)[C@H](CCCCN)NC(=O)[C@@H](N)CCCCN)C(c1ccccc1)c1ccccc1)C(N)=O`, the AC50 in test [19] was 20.9 µM (active).
